Data as given in PubChem BioAssay (NCI).
The panel holds about 83,000 compounds, 20% with a hit somewhere; the sample as a whole holds those more often.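 Each cell line was grown in a 96-well plate and treated with one concentration of compound for 48 hours. Values below 10 were considered active.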 Values without a mark were called inactive. The source made the active and inactive calls.

Legend:
Assay in all cases: NCI-60 one-dose screen, 48 h (100 = growth as untreated, 0 = no growth, -100 = all killed)
Settings in all cases: 10 µM unless noted
SR leukemia = test system: SR leukemia
RPMI-8226 leukemia = test system: RPMI-8226 leukemia
OVCAR-8 ovarian = test system: OVCAR-8 ovarian
OVCAR-5 ovarian = test system: OVCAR-5 ovarian
OVCAR-4 ovarian = test system: OVCAR-4 ovarian
SK-OV-3 ovarian = test system: SK-OV-3 ovarian
IGROV1 ovarian = test system: IGROV1 ovarian
OVCAR-3 ovarian = test system: OVCAR-3 ovarian
HS 578T breast = test system: HS 578T breast
NCI/ADR-RES ovarian = test system: NCI/ADR-RES ovarian

| Compound | growth (SR leukemia) | growth (RPMI-8226 leukemia) | growth (OVCAR-8 ovarian) | growth (OVCAR-5 ovarian) | growth (OVCAR-4 ovarian) | growth (SK-OV-3 ovarian) | growth (IGROV1 ovarian) | growth (OVCAR-3 ovarian) | growth (HS 578T breast) | growth (NCI/ADR-RES ovarian) |
| --- | --- | --- | --- | --- | --- | --- | --- | --- | --- | --- |
| COc1cc(C[C@H]2COc3cc(O)cc(O)c3C2=O)ccc1O | 19% | 18.2% | 28.1% | 101% | 63.1% | 29.2% | 41.3% | 14.1% | 13.7% | 20.9% |
| COC(=O)c1c(C)nc(C)c2c1C(=O)C=C(NCc1ccccc1)C2=O | 54.1% | 88.4% | 97.8% | 81.7% | 64.6% | 91.4% | 66.7% | 44.1% | 116% | 81.7% |
| COc1ccc(-c2cc(-c3cn(-c4cccc(Cl)c4)nc3-c3ccc(OC)cc3)on2)cc1 | 68.4% | 88.3% | 93.7% | 111% | 106% | 98% | 97.5% | 103% | 96.3% | 100% |
| Cc1ccc2c(c1)sc1nc(-c3c[nH]c4ccccc34)c(Nc3ccccc3)n12 | 97.2% | 102% | 104% | 105% | 95.8% | -4.12% (active) | 104% | 99.2% | 98.7% | 104% |
| CN(C)c1ccc([C@@H](C(=O)Nc2cccc([N+](=O)[O-])c2)N(C(=O)c2cc3ccccc3[nH]2)c2cccc([N+](=O)[O-])c2)cc1 | 97% | 92.6% | 93.3% | 94.7% | 99.4% | 103% | 103% | 111% | 93.5% | 102% |
| COc1ccc2c(c1)C(C)Cc1c(ncnc1-n1cnc3cc(C)ccc31)N2C (stereo not given) | -0.883% (active) | 11.9% | 9.01% (active) | 78.1% | 58.2% | 19.8% | 27.5% | 6.09% (active) | 36.2% | 6.69% (active) |
| O=C(NCc1ccc(Cn2c(=O)sn(-c3ccccc3)c2=O)cc1)OCc1ccc2cccc(O)c2n1 | -11.3% (active) | -22.5% (active) | -0.135% (active) | -61.2% (active) | -33.6% (active) | 75.8% | -76.5% (active) | -87.1% (active) | -1.39% (active) | -28.1% (active) |
| COc1ccc(/C=C(\C(=O)NCc2cccnc2)S(=O)(=O)c2ccccc2)cc1OC | 17.4% | 18% | 28.3% | 45% | 42.1% | 81.1% | 19.7% | 19.7% | 59.3% | 83% |
| CC(C)n1c2ccc(Br)cc2c2c3c(c4c5ccccc5ccc4c21)C(=O)NC3=O | 61.6% | 91.6% | 100% | 87.7% | 94.2% | 105% | 84.8% | 94.2% | 108% | 93.2% |
| C=C(C)[C@@H]1CC[C@]2(C(=O)Nc3ccccn3)CC[C@]3(C)[C@H](CC[C@@H]4[C@@]5(C)CCCNC(C)(C)[C@@H]5CC[C@]43C)[C@@H]12 | -29.5% (active) | -46% (active) | 12.4% | 70.7% | 8.81% (active) | 32.2% | 35.4% | 20.9% | 26.9% | 61% |
| COc1ccc(C2[C@@H](c3ccccc3)C(=O)N2c2cc(OC)c(OC)c(OC)c2)cc1F (stereo not given in full) | -6.55% (active) | 6.59% (active) | 1.85% (active) | 65.1% | 59% | 4.86% (active) | 18.8% | 9.25% (active) | 31.3% | 11.9% |
| Oc1c(CN2CCC(N3CCOCC3)CC2)cc(Cc2cc(CN3CCC(N4CCOCC4)CC3)c(O)c3ncccc23)c2cccnc12 | 20% | 34.8% | 19.6% | 47.3% | 15.4% | 0.924% (active) | 25% | 19.6% | 58.9% | 40.7% |
| O=S(=O)(Nc1cc(F)cc(F)c1)c1ccc(-c2cnc(C3CC3)o2)cc1 | 16.2% | 26.5% | 49.6% | 71% | 67.8% | 60.2% | 34.3% | 2.74% (active) | 14.4% | 26.4% |
